# Screening data from PubChem.
# CHO-K1 Ca antag – nonselective inhibitor or artifact in parental CHO-K1 cells | ATP-induced calcium, Fluo-8 fluorescence | 360,000 tested, 0.6% active | AID 602250 | inhibition, % at 3 µM;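 active = inhibition above a per-plate cutoff, the plate's mean sample inhibition plus 3 SD, cut at about 24% in these data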;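 note: 0% = DMSO plus EC80 ATP and 100% = DMSO alone without ATP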
# CHO-K1 Ca ag – M1 agonist counterscreen hit in parental CHO-K1 cells. activation, % at 3 µM. Fluo-8 calcium fluorescence; scaled to maximal ATP response, vehicle zero. AID 602248. 360,000 tested, 0.48% active; in the data active = activation above about 15%;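 note: untransfected CHO-K1 host cells lacking M1 receptor as counterscreen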
# CHRM1 PAM – potentiates human M1 receptor response to acetylcholine | CHO-K1 hM1, Fluo-8 calcium fluorescence, ACh EC20; 0% = ACh EC20, 100% = maximal ACh | AID 588819 | P11229 | activation, % at 3 µM | 360,000 tested, 0.088% active; in the data active = activation above about 19%, passing the limit was not always enough
# Target sequence (P11229 whole entry, looked up): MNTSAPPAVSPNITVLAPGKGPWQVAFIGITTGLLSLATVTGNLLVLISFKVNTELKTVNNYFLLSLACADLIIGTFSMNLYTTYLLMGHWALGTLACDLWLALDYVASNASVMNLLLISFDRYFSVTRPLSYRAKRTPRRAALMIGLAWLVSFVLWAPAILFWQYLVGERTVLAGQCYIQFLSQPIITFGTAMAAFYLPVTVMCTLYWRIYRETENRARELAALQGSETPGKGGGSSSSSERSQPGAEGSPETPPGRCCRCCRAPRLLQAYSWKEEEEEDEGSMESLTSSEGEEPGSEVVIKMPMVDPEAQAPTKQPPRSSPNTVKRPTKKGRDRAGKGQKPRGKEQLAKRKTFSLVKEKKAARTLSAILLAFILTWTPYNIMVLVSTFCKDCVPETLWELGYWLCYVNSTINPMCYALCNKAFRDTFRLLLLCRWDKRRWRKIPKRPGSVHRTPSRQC
# CHO-K1 Ca PAM – M1 PAM counterscreen hit in parental CHO-K1 cells; ATP EC20, Fluo-8 calcium fluorescence; 0% at ATP EC20, 100% at ATP max; activation, % at 3 µM; 360,000 tested, 0.02% active;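 active = activation above the run cutoff, the mean activation of all test compounds plus 3 SD, cut at about 40% in these data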;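 note: peak over basal fluorescence ratio in a 140 s read after ATP addition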
# M1 ag – human M1 muscarinic receptor agonism. P11229. CHO-K1 hM1, Fluo-8 calcium fluorescence, agonist mode; 0% DMSO, 100% acetylcholine EC100. activation, % at 3 µM. 360,000 tested, 0.33% active. AID 588814;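 active = activation above the run's mean compound activation plus 3 SD, cut at about 16% in these data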;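 note: peak over basal fluorescence ratio within a 140 s kinetic read after compound addition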
# M1 antag – blocks human M1 muscarinic receptor; inhibition, % at 3 µM; P11229; 360,000 tested, 1.3% active; CHO-K1 hM1, Fluo-8 calcium fluorescence, ACh EC80 antagonist;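 active = percent inhibition above its own plate's cutoff, namely the mean of that plate's compound wells plus 3 SD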;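 note: peak over basal fluorescence ratio during 140 s after agonist addition; 0% = ACh EC80 plus DMSO and 100% = DMSO alone without agonist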
# * marks the source's active call; other numbers are inactive results. Most compounds without a hit are left out; they make up all but 2.3% or so of the library.
SMILES,CHO-K1 Ca antag,CHO-K1 Ca ag,CHRM1 PAM,CHO-K1 Ca PAM,M1 ag,M1 antag
Cc1cccc(-c2ccc3c(c2)C2CC3CCN2Cc2ccc3c(c2)OCO3)c1 (centres undefined),-7,1,3,7,-2,2
CC(C)(C)c1ccc(-n2ncc3c2CCCC3NC(=O)CCn2cncn2)cc1 (centres undefined),9,1,-23,-26,-5,54*
O=c1[nH]c2cc(Cl)c(Br)cc2o1,-3,16*,3,15,4,-7
COC(=O)c1[nH]c2ccccc2c1NC(=O)CN1CCN(c2cccc(OC)c2)C(C)C1 (centres undefined),28*,2,-2,-7,-3,9
O=C(COC(=O)c1c[nH]c2ccccc12)Nc1ccc([N+](=O)[O-])cc1,-16,3,9,10,-2,-12
CCCCn1c(N)c(N(CCC(C)C)C(=O)CSc2nncn2-c2ccccc2)c(=O)[nH]c1=O,-15,0,7,12,-2,-3
CCOc1ccc2ncc(S(=O)(=O)c3ccc(C)cc3)c(N3CCC4(CC3)OCCO4)c2c1,-1,4,-19,17,-5,35*
COCCCNc1nc(SCc2ccccc2)nc2sc3c(c12)CCC3,25*,0,4,-5,-2,4
CC(C)Cn1c(N)c(C(=O)COC(=O)c2ccc(O)cc2)c(=O)n(C)c1=O,-6,4,7,6,-2,-4
OC(CN1CCCCCC1)CN(c1ccccc1)c1ccccc1 (centres undefined),4,2,-26,13,-8,38*
COc1ccc(/C(C)=N/NC(=O)c2nnn(-c3nonc3N)c2-c2cccs2)cc1OC,-9,4,2,10,0,0
COc1ccc(C2/C=C\CN(C(=O)Nc3ccccc3)CC(=O)N2Cc2ccc(F)cc2)cc1 (centres undefined),-5,1,8,5,-2,-1
O=[N+]([O-])c1ccc(N2CCN(c3ccc([N+](=O)[O-])cc3CO)CC2)c(CO)c1,8,18*,-16,-26,2,13
COc1ccc(CCNC(=O)C(=O)NCC2CCCN2S(=O)(=O)c2ccccc2)cc1 (centres undefined),15,8,-9,-7,0,29*
COc1ccccc1C1=NOC(Cn2c(NCCCO)nc3c2c(=O)n(C)c(=O)n3C)C1 (centres undefined),-11,2,2,21,-4,-5
COc1ccc(NC(=O)C2=NN(c3ccccc3)C(=O)CC2)cn1,-12,0,-3,13,-3,14
CCCCN1C2=NCCCN2c2ccccc21,2,0,-6,-4,-8,12
CC(C)CN(C(=O)c1ccc(=O)n(C)n1)c1nc2ccccc2s1,24*,0,9,-7,0,5
CCN(Cc1ccccc1)Cc1ccc(OCc2ccccc2)cc1,13,0,-24,-4,-9,35*
O=[N+]([O-])c1cccc(N(CC2CO2)S(=O)(=O)c2ccccc2)c1 (centres undefined),-16,1,4,7,-6,1
CCN1CCCC1CNC(=O)C(=O)NC (centres undefined),-12,0,2,2,-4,-2
O=C(Nc1ccccc1)c1cc(C2CCCN(C(=O)c3ccccc3)C2)on1 (centres undefined),-14,2,1,17,-8,-9
Cc1ccc(S(=O)(=O)NCCC(=O)Nc2cc(S(=O)(=O)N(C)C)ccc2C)cc1C,-7,1,1,9,-6,1
COc1ccc(O)c(C(=O)c2coc(=N)c(C(=O)Nc3ccc(SC(F)F)cc3)c2)c1,9,17*,-13,-5,0,30
CCC(=O)N1CCN(c2ccc(NC(=O)c3ccco3)cc2Cl)CC1,-8,4,3,-8,-1,-6
SMILES,CHO-K1 Ca antag,CHO-K1 Ca ag,CHRM1 PAM,CHO-K1 Ca PAM,M1 ag,M1 antag
CN1C(=O)C(CC(=O)Nc2ccc(F)cc2)N(NC(=O)c2cccc(F)c2)C1=S (centres undefined),-4,2,-9,12,0,50*
O=c1c2ccccc2nc(SCc2ccc([N+](=O)[O-])cc2)n1-c1ccccc1,1,0,23*,0,-3,12
Cc1cc(C)cc(N2CC(C(=O)NC3CCCCC3)CC2=O)c1 (centres undefined),-4,1,11,-4,-5,-10
CCc1ccc(N(C(=O)CCC(=O)Nc2cc(C)on2)C(C(=O)NC(C)(C)C)c2ccc(OC)cc2)cc1 (centres undefined),-15,0,18,11,1,-26
Cc1ccccc1-c1cc(C(=O)O)n(CC2CC(c3cccnc3)=NO2)n1 (centres undefined),-2,0,-2,2,-4,0
C[C@@]12C(=O)Nc3cc(F)ccc3C(=O)N1[C@H]1c3ccccc3OC[C@@H]1[C@@H]2c1ccccc1,-21,1,-33,17,-5,75*
COc1ccc(CCNC(=O)Nc2ccccc2[N+](=O)[O-])cc1,-2,2,5,17,27*,6
COc1ccc(Cl)cc1Cn1c(C)c(C(=O)NCc2cccc(C(F)(F)F)c2)sc1=O,24*,0,4,2,-6,-17
Cc1ccc(CC(=O)N2CCN(c3cccc(C(F)(F)F)c3)CC2)cc1,15,7,-10,4,2,32*
Cc1ccc(NC(=O)c2ccc(CN3CCc4ccccc4C3)cc2)cc1,-10,1,-10,18,-4,5
COc1ccc(CNc2cc(NCCCO)c([N+](=O)[O-])c3nonc23)cc1,25*,-1,1,-16,-10,-2
Cc1coc2cc3oc(=O)c(CCC(=O)NC4CC4)c(C)c3cc12,28*,11,-21,-16,2,31*
O=C(c1ccc(CSc2nc3ccncc3[nH]2)cc1)N1CCN(c2cccc(Cl)c2)CC1,9,10,-20,1,-5,36*
CC1CCN(CCOc2cccc(Br)c2)CC1,-6,2,-5,24,-9,9
COc1cccc(Cn2nnc(C(=O)Nc3cc(C)ccc3OC)c2N)c1,26*,0,9,-12,2,-17
c1ccn2cc(C34CC5CC(CC(C5)C3)C4)nc2c1,-25,1,-23,17,-6,54*
CN1CCC(=NNc2ncnc3sc4c(c23)CCCC4)CC1,27*,0,-3,-6,-8,13
Cc1ccc(C)c(NC(=O)c2cc[n+](C)cc2)c1,5,0,10,-16,1,-26
